# Source: PubChem BioAssay (Tox21)
# “And” between values parts separate entries of the source, which are not always exact repeats. Equal values may be shown once. Results filed as inconclusive are left out. Where a call stands in place of a potency, no number is given. A structure can be active in one record and inactive in another. The source made the active and inactive calls. Unless noted, calls come from the whole dose curve; as a rule, active = well fitted curve in the direction sought with a large enough effect in the repeat runs; inconclusive = weak or mixed curves; inactive = no such curve, though single readings can be large; an effect the other way counts as inactive or inconclusive.
# What was measured:
# [1] = qHTS assay to identify small molecule agonists of the NFkB signaling pathway - cell viability counter screen (AID 1159515; calls by dose curve; note: nearly all actives have a fitted effect of over 55% in size; note: potency is the fitted concentration of half-maximal effect)
# Summary of the method: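 Parallel cytotoxicity counter screen in ME-180 cells carrying an NFkB-response-element beta-lactamase reporter, 2,000 cells/well. Compound exposure lasted 5 hr at 37 C, 5% CO2. Cell viability was quantified by CellTiter-Glo luminescence.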
# [2] = qHTS assay to identify small molecule antagonists of the retinoid-related orphan receptor gamma (ROR-gamma) signaling pathway - cell viability counter screen (AID 1159520); note: nearly all actives have a fitted effect of over 50% in size; note: potency is the fitted concentration of half-maximal effect
# Summary of the method: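 Cytotoxicity was read from cellular ATP (CellTiter-Glo luminescence) after 16 hr at 37 C with 1 uM doxycycline induction. The inducer was added 2 hr after compound transfer to Tet-on ROR gamma CHO cells.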
# [3] = qHTS assay to identify small molecule agonists of the AP-1 signaling pathway - cell viability counter screen (AID 1159525; calls by dose curve; note: nearly all actives have a fitted effect of over 55% in size; note: potency is the fitted concentration of half-maximal effect)
# Summary of the method: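 Intracellular ATP by Cell Titer Glo luminescence (30 min, RT) in the same ME-180 AP-1-bla wells after the 5 h compound exposure at 37 °C. Normalised to tetra n-octyl ammonium bromide and DMSO controls.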
# [4] = qHTS assay to identify small molecule agonists of the RXR signaling pathway - cell viability counter screen (AID 1159529); note: nearly all actives have a fitted effect of over 50% in size; note: potency is the fitted concentration of half-maximal effect
# Summary of the method: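 Cell viability is measured by CellTiter-Glo luminescence, 30 min at room temperature, in wells already read for beta-lactamase. Engineered HEK 293T cells (RXR-alpha-UAS-bla) are dosed 16 hr at 37 C. Tetraoctyl ammonium bromide serves as positive control.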
# [5] = qHTS assay to identify small molecule antagonists of the retinoid acid receptor (RAR) signaling pathway - cell viability counter screen (AID 1159551); note: nearly all actives have a fitted effect of over 35% in size; note: potency is the fitted concentration of half-maximal effect
# Summary of the method: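 ATP-based viability, C3RL4 cells, 6 h at 37 C with 1 uM final retinol co-added after compound; luminescence read 30 min post CellTiter-Glo, RT.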
# [6] = qHTS assay to identify small molecule antagonists of the estrogen related receptor (ERR) signaling pathway - cell viability counter screen (AID 1224818);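 note: series mostly up to about 46 µM; viability measured after 17.5 h of compound exposure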
# Summary of the method: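 Quantitative high-throughput viability counter screen in ERR cells. Compounds (DMSO) incubated 17.5 h at 37 C; read-out was CellTiter-Fluor fluorescence.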
# [7] = qHTS assay to identify small molecule antagonists of the estrogen related receptor (ERR) signaling pathway (AID 1224819; note: nearly all actives have a fitted effect of over 50% in size; note: potency is the fitted concentration of half-maximal effect)
# Summary of the method: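 ERR reporter cell line (NTP) plated at 2,000 cells/well, settled 6 h at 37C/5% CO2, then exposed to LOPAC compounds for 18 h at 37C. One-Glo luciferase luminescence read after 30 min at room temperature.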
# [8] = qHTS assay to identify small molecule agonists of the estrogen related receptor (ERR) signaling pathway (AID 1224820)
# Summary of the method: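 An ERR cell line provided by NTP was seeded at 2,000 cells per well and allowed to settle for 6 h before compounds in DMSO were added. After 18 h at 37 C, luciferase activity was measured by One-Glo luminescence.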
# [9] = system: estrogen-related receptor alpha (ERRalpha) with PGC-1alpha coactivator, human; assay: qHTS assay to identify small molecule antagonists of the estrogen related receptor signaling pathway with the pleiotropic PPARgamma coactivator (PGC) (AID 1224821; calls by dose curve; note: nearly all actives have a fitted effect of over 50% in size; note: potency is the fitted concentration of half-maximal effect)
# Summary of the method: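 A PGC/ERR cell line supplied by NTP is seeded, allowed 6 h at 37 C, and treated with test compounds in DMSO for 18 h. Signal is then measured as luciferase luminescence using One-Glo.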
# [10] = qHTS assay to identify small molecule antagonists of the estrogen related receptor signaling pathway with the pleiotropic PPARgamma coactivator (PGC) cell viability counter screen (AID 1224822; note: series mostly up to about 46 µM)
# Summary of the method: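 Cytotoxicity in the PGC/ERR cell line is assessed with CellTiter-Fluor, read as fluorescence intensity 30 min after reagent addition, following 17.5 h compound treatment at 37 C.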
# [11] = qHTS assay to identify small molecule agonists of the estrogen related receptor signaling pathway with the pleiotropic PPARgamma coactivator (PGC) (AID 1224823)
# Summary of the method: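 Compounds dissolved in DMSO are added by pin tool to PGC/ERR cells that have settled for 6 h, and incubation continues 18 h at 37 C. Reporter output is measured as One-Glo luminescence.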
# [12] = molecular target: Nuclear receptor ROR-gamma (Homo sapiens) (UniProt P51449); assay: qHTS assay to identify small molecule antagonists of the retinoid-related orphan receptor gamma (ROR-gamma) signaling pathway (AID 1159521; note: nearly all actives have a fitted effect of over 50% in size; note: potency is the fitted concentration of half-maximal effect)
# Summary of the method: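 RORγ antagonism is scored from reduced reporter luminescence in Tet-on CHO cells. Induction used 1 uM final doxycycline hyclate for 16 h at 37 C, following a 2 h compound exposure.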
# [13] = qHTS assay to identify small molecule agonists of the vitamin D receptor (VDR) signaling pathway - cell viability counter screen (AID 743224); note: nearly all actives have a fitted effect of over 50% in size; note: potency is the fitted concentration of half-maximal effect
# Summary of the method: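 Compounds were pin-transferred onto VDR-bla cells plated 4 h earlier; following 16 h incubation at 37C, cell viability was quantified by CellTiter-Glo luminescence after 30 min at room temperature.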
# [14] = qHTS assay to identify small molecule antagonists of the retinoic acid receptor (RAR) signaling pathway (AID 1159552; note: nearly all actives have a fitted effect of over 50% in size; note: potency is the fitted concentration of half-maximal effect)
# Summary of the method: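 Quantitative HTS in C3RL4 RARE-luciferase reporter cells. Compounds were added with 1 uM (final) retinol; luminescence was read after 6 hr.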
# [15] = qHTS assay to identify small molecule antagonists of the vitamin D receptor (VDR) signaling pathway - cell viability counter screen (AID 743225); note: nearly all actives have a fitted effect of over 50% in size; note: potency is the fitted concentration of half-maximal effect
# Summary of the method: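 Cells (VDR-UAS-bla HEK 293T) are plated, rested 4 h at 37C, dosed with compound and 3 nM final 1-alpha,25-dihydroxy vitamin D3, and incubated 16 h. Viability is taken from CellTiter-Glo luminescence in the reporter wells.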
# [16] = molecular target: Retinoic acid receptor RXR-alpha (Homo sapiens) (UniProt P19793); assay: qHTS assay to identify small molecule agonists of the RXR signaling pathway (AID 1159527; calls by dose curve; note: nearly all actives have a fitted effect of over 35% in size)
# Summary of the method: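 qHTS of the Tox21 10K library in GeneBLAzer RXR-alpha HEK 293T cells carrying a beta-lactamase reporter […]; 16 hr treatment, 9-cis retinoic acid as agonist control, FRET read-out.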
# [17] = qHTS assay to identify small molecule agonists of the retinoic acid receptor (RAR) signaling pathway (AID 1159553)
# Summary of the method: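 Quantitative high-throughput format: the Tox21 10K library was tested on C3RL4 RARE-luciferase cells for 6 hr at 37 C and 5% CO2, with luminescence measured after a 30 min room-temperature reagent step.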
# [18] = qHTS assay to identify small molecule agonists of the AP-1 signaling pathway (AID 1159526; calls by dose curve)
# [19] = qHTS assay to identify small molecule agonists of the endoplasmic reticulum stress response signaling pathway - cell viability counter screen (AID 1159517; calls by dose curve; note: nearly all actives have a fitted effect of over 50% in size; note: potency is the fitted concentration of half-maximal effect)
# Summary of the method: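 ESRE-bla HeLa cells (1,500/well) were plated overnight at 37 C and exposed to compounds for 5 hr. After the 2 hr beta-lactamase substrate read, CellTiter-Glo went into the same wells, and luminescence was read after 30 min at room temperature.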
# [20] = qHTS assay to identify small molecule agonists of the endoplasmic reticulum stress response signaling pathway (AID 1159516; active = well fitted activation curve with a large enough effect in the signal ratio in the repeat runs, not every such curve was filed as active; the % refers to the signal ratio)
# Summary of the method: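 Using a HeLa line with an ESRE-driven beta-lactamase gene, agonist activity was measured by FRET substrate fluorescence (460 and 530 nm emission) after cells were treated with compounds for 5 hr at 37 C and 5% CO2.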
# Sequence of Retinoic acid receptor RXR-alpha (Homo sapiens) (P19793 whole entry, looked up): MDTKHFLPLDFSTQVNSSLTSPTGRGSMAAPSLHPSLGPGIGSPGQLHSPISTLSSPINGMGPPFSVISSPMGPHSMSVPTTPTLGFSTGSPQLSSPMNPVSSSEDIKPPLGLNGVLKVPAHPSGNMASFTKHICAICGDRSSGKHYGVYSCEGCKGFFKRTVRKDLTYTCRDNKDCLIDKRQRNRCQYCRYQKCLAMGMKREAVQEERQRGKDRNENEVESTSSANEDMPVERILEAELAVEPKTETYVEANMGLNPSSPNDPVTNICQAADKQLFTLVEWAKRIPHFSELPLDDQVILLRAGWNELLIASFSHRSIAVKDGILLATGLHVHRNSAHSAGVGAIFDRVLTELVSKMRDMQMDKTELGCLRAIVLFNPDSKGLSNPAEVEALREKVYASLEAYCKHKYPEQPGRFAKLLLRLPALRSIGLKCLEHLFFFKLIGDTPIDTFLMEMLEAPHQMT
structure (smiles),measurement,setting,value
CCCCC(CC)COC(=O)c1ccccc1C(=O)O (centres undefined),Potency,[1],inactive
same,Potency,[2],inactive
same,Potency,[3],inactive
same,Potency,[4],inactive
same,Potency,[5],inactive
same,Potency,[6],inactive
same,Potency,[7],inactive
same,outcome,[8],inactive
same,Potency,[9],inactive
same,Potency,[10],inactive
same,outcome,[11],inactive
CCc1cc(Cc2cc(CC)c(N)c(CC)c2)cc(CC)c1N,Potency,[1],49 µM (active)
same,Potency,[12],48.6 µM (active)
same,Potency,[4],38.9 µM (active)
same,Potency,[5],inactive
Oc1ccc2cc(SSc3ccc4cc(O)ccc4c3)ccc2c1,Potency,[13],inactive
same,Potency,[1],inactive
same,Potency,[2],48.6 µM (active)
same,Potency,[12],48.6 µM (active)
same,Potency,[3],inactive
same,Potency,[14],7.7 µM (active) and 12.2 µM (active)
N#CSc1ccc(N)c([N+](=O)[O-])c1,Potency,[13],55.3 µM (active)
same,Potency,[1],inactive
same,Potency,[12],48.9 µM (active)
same,Potency,[3],inactive
same,Potency,[14],17.3 µM (active)
COc1cc(-c2nc(NC(=O)c3cc4cc(C)cc(C)c4n3CC(=O)O)sc2CCC2CCCCC2)c(OC)cc1Cl,Potency,[13],10 µM (active)
same,Potency,[15],10 µM (active)
same,Potency,[1],10 µM (active)
same,Potency,[2],39.7 µM (active)
same,Potency,[12],19.9 µM (active)
same,Potency,[3],28.3 µM (active)
same,Potency,[4],20.1 µM (active)
Nc1ccccc1O,Potency,[13],inactive
same,Potency,[15],inactive
same,Potency,[1],38.4 µM (active)
same,Potency,[2],inactive
same,Potency,[12],inactive
same,Potency,[3],15.3 µM (active)
same,Potency,[16],inactive
same,Potency,[4],inactive
same,Potency,[5],inactive
same,Potency,[14],inactive
CCOC(=O)c1nc(C(Cl)(Cl)Cl)n(-c2ccc(Cl)cc2Cl)n1,Potency,[1],inactive
same,Potency,[12],21.7 µM (active)
same,Potency,[3],inactive
same,Potency,[4],49 µM (active)
same,Potency,[5],inactive
CCCC(=O)OC[C@@H](OC(=O)CCC)[C@@H](OC(=O)CCC)[C@H](Cn1c2nc(=O)[nH]c(=O)c-2nc2cc(C)c(C)cc21)OC(=O)CCC,Potency,[13],inactive
same,Potency,[15],inactive
same,Potency,[1],inactive
same,Potency,[2],inactive
same,Potency,[3],inactive
same,Potency,[4],inactive
same,Potency,[5],inactive
same,Potency,[14],inactive
Cc1c(C)c2c(c(C)c1OC(=O)CCC(=O)O)CC[C@@](C)(CCC[C@H](C)CCC[C@H](C)CCCC(C)C)O2,Potency,[13],inactive
same,Potency,[15],inactive
same,Potency,[1],inactive
same,Potency,[2],27.6 µM (active)
same,Potency,[12],27.6 µM (active)
same,Potency,[5],inactive
same,Potency,[14],inactive
same,Potency,[17],inactive
O=CC=C(c1ccccc1)c1ccccc1,Potency,[1],inactive
same,Potency,[12],61.6 µM (active)
same,Potency,[3],inactive
same,Potency,[4],inactive
same,Potency,[14],inactive
Cc1cc(C2CCCCC2)n(O)c(=O)c1,Potency,[13],18.8 µM (active)
same,Potency,[1],5.35 µM (active)
same,Potency,[12],23.7 µM (active)
same,Potency,[3],inactive
same,Potency,[4],inactive
same,Potency,[5],inactive
same,Potency,[14],inactive
O=C(Nc1ccc(Oc2ccc(Cl)cc2)c(Cl)c1)c1cc(I)cc(I)c1O,Potency,[13],18.8 µM (active)
same,Potency,[1],inactive
same,Potency,[12],23.7 µM (active)
same,Potency,[3],inactive
same,Potency,[5],inactive
CN(C)C(=O)C1(N2CCCCC2)CCN(CC[C@@]2(c3ccc(Cl)c(Cl)c3)CN(C(=O)c3ccccc3)CCO2)CC1,Potency,[13],20.4 µM (active)
same,Potency,[15],22.9 µM (active)
same,Potency,[1],51.3 µM (active)
same,Potency,[2],50.9 µM (active)
same,Potency,[12],32.1 µM (active)
same,Potency,[4],16.2 µM (active)
same,Potency,[14],28.6 µM (active)
CCCCCCCCS(=O)C(C)Cc1ccc2c(c1)OCO2 (centres undefined),Potency,[13],50 µM (active)
same,Potency,[15],44.5 µM (active)
same,Potency,[1],inactive
same,Potency,[2],inactive
same,Potency,[12],inactive
same,Potency,[3],inactive
same,Potency,[5],inactive
Clc1ccc2nsnc2c1NC1=NCCN1,Potency,[13],inactive
same,Potency,[15],inactive
same,Potency,[1],inactive
same,Potency,[2],inactive
same,Potency,[3],inactive
same,Potency,[18],inactive
same,Potency,[16],inactive
same,Potency,[4],inactive
same,Potency,[5],inactive
same,Potency,[6],inactive
same,Potency,[7],inactive
same,outcome,[8],inactive
same,Potency,[9],inactive
same,Potency,[10],inactive
same,outcome,[11],inactive
Clc1ccccc1C(c1ccccc1)(c1ccccc1)n1ccnc1,Potency,[15],inactive
same,Potency,[1],inactive
same,Potency,[2],24.3 µM (active) and inactive
same,Potency,[12],2.73 µM (active) and 7.5 µM (active)
same,Potency,[3],21.9 µM (active) and inactive
same,Potency,[4],21.9 µM (active)
same,Potency,[5],68.6 µM (active) and inactive
same,Potency,[14],19.3 µM (active)
same,Potency,[6],inactive
same,Potency,[7],12.8 µM (active)
same,outcome,[8],inactive
same,Potency,[9],20.3 µM (active)
same,outcome,[11],inactive
CCCCCCCCCCCCCCCC(=O)OC[C@H](O)[C@H]1OC(=O)C(O)=C1O,Potency,[13],34.7 µM (active)
same,Potency,[15],inactive
same,Potency,[1],inactive
same,Potency,[2],inactive
same,Potency,[4],38.9 µM (active)
same,Potency,[5],inactive
CC[C@@]1(O)C(=O)OCc2c1cc1n(c2=O)Cc2c-1nc1ccccc1c2/C=N/OC(C)(C)C,Potency,[1],inactive
same,Potency,[2],0.944 µM (active)
same,Potency,[12],15 µM (active)
same,Potency,[3],inactive
same,Potency,[4],0.848 µM (active)
same,Potency,[5],inactive
same,Potency,[14],0.119 µM (active)
N=C1N=C(N)c2ccccc21,Potency,[13],inactive
same,Potency,[15],inactive
same,Potency,[19],21.9 µM (active)
same,Potency,[2],43.3 µM (active)
same,Potency,[12],48.6 µM (active)
same,Potency,[3],inactive
same,Potency,[16],inactive
same,Potency,[4],inactive
Cc1cc(N)c(S(=O)(=O)O)cc1Cl,Potency,[13],inactive
same,outcome,[20],inactive
same,Potency,[19],inactive
same,Potency,[2],inactive
same,Potency,[12],inactive
same,Potency,[3],inactive
same,Potency,[18],inactive
same,Potency,[16],inactive
same,Potency,[4],inactive
same,Potency,[5],inactive
same,Potency,[14],inactive
same,Potency,[17],inactive
CCCC1O[C@@H]2C[C@H]3[C@@H]4CCC5=CC(=O)C=C[C@]5(C)[C@H]4[C@@H](O)C[C@]3(C)[C@]2(C(=O)CO)O1 (some centres undefined),Potency,[13],inactive
same,outcome,[20],inactive
same,Potency,[19],inactive
same,Potency,[2],inactive
same,Potency,[12],48.6 µM (active)
same,Potency,[3],inactive
same,Potency,[4],inactive
same,Potency,[5],inactive
same,Potency,[17],inactive
same,Potency,[6],inactive
same,outcome,[8],inactive
same,Potency,[9],inactive
same,outcome,[11],inactive
